FUS suppressor = suppressors of FUS proteinopathy in yeast; S. cerevisiae FUS-expressing, growth rescue, OD600, 24 h; Potency, µM (series often up to 76.6 µM), hits mostly activators; 390,000 compounds, 0.24% hits; AID 1347120; also: nearly all actives have a fitted effect of over 55% in size
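Galactose (2%) drives FUS expression in yeast precultured in raffinose; seeding density OD 0.005. Test compounds incubated 24hr at 30C and 99% humidity before absorbance at 600 nm was measured.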
aSyn rescue = rescues yeast growth from alpha-synuclein toxicity. AID 652106. 370,000 compounds, 0.14% hits. Potency, µM (titrated, usually from 46.1 µM), actives largely listed as activators. Yeast expressing alpha-synuclein, growth rescue, BacTiter-Glo, 24 h; also: nearly all actives have a fitted effect of over 65% in size
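Galactose-induced alpha-syn yeast (OD600=0.02, raffinose-pregrown) + pinned cpd, 24 hr, 30 deg C; growth by BacTiter-Glo luminescence. Growth restoration scores as activation.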
TDP43 rescue = inhibitors of TDP-43 toxicity in yeast | 410,000 compounds, 1.8% hits | Potency, µM (series often up to 46.1 µM), actives largely listed as activators | TDP-43 expressing yeast growth rescue, BacTiter-Glo, 24 h; also: nearly all actives have a fitted effect of over 50% in size
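Growth rescue of TDP-43-toxic yeast measured as ATP luminescence (BacTiter-Glo). Cells grown to mid-log in raffinose, induced in galactose at OD600=0.02, exposed to compound 24 hr at 30 deg C.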
Mito fusion act = inhibitors of mitochondrial division or activators of mitochondrial fusion; S. cerevisiae fusion-defective mutant growth rescue, CellTiterGlo 48 h; Potency, µM (series often up to 46.1 µM), hits mostly activators; AID 485298; 320,000 compounds, 0.23% hits; also: nearly all actives have a fitted effect of over 45% in size
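Compounds are tested for their ability to restore growth of mitochondrial fusion-defective yeast strains at non-permissive 37C in YPEG medium over 48 hours. Viability is quantified by luciferase luminescence.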
Abeta yeast res = restores growth of yeast expressing A-beta42 peptide. yeast expressing A-beta42, growth rescue, OD600, 48 h; response scale: 0% DMSO, 100% iron-clioquinol control. Potency, µM (top dose mostly 46.1 µM), actives largely listed as activators. 410,000 compounds, 0.063% hits; also: nearly all actives have a fitted effect of over 55% in size
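Yeast A-beta toxicity model in growth medium with pinned compounds, 48 h at 30 C; growth read as absorbance at 600 nm. Normalized to FeCl3/clioquinol equimolar mix (positive) and DMSO (negative).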
A number is an active result; – = inactive; ? = inconclusive; · = no result shown; ! = a repeat was not active. Most compounds without a hit are left out; they make up all but 2.2% or so of the library. Calls follow the shape of the dose curve; as a rule, active = well fitted curve in the direction sought with a large enough effect; inconclusive = small, poorly fitted or top-dose-only effect, or another doubt; inactive = no such curve, though single readings can be large; an effect the other way counts as inactive or inconclusive.

SMILES	FUS suppressor	aSyn rescue	TDP43 rescue	Mito fusion act	Abeta yeast res
CCCS(=O)(=O)c1c(S(=O)(=O)CCC)c2cc(C(C)(C)C)ccn2c1C(=O)c1ccc(OC)c(OC)c1	–	·	–	·	–
O=C(N/N=C/c1ccccc1)NC1CCCCC1	·	–	–	–	–
Cc1ccc(-c2cc(N)n(-c3ccccc3)n2)cc1	–	–	20µM	–	–
O=C(CS(=O)c1ccc(C(F)(F)F)cc1[N+](=O)[O-])Oc1ccccc1 (stereo not drawn)	–	–	22.4µM	–	–
Cn1c(N2CCOCC2)nc2c1c(=O)n(Cc1ccc(Cl)cc1)c(=O)n2C	–	–	–	·	–
O=C(CSc1nnc(SCc2ccc(Cl)cc2)s1)N1CCOCC1	–	–	22µM	?	–
CC(=O)c1sc(N/N=C\c2ccc(Br)cc2)nc1C	–	–	–	–	–
CCOc1ccc(CCNC(=O)c2c(C)oc3ncn(CC(C)C)c(=O)c23)cc1	–	·	20µM	·	–
CCC(C)(C)C(=O)O[C@H]1C[C@@H](C)C=C2C=C[C@H](C)[C@H](CC[C@@H]3C[C@@H](O)CC(=O)O3)[C@H]21	–	–	14µM	–	–
CCN(CC)S(=O)(=O)c1ccc2c(c1)N(CC(=O)Nc1cccc(C)c1C)C(=O)C1CCCN21 (stereo not drawn)	–	·	–	·	–
COc1cc(NC(=O)Cn2cc(S(=O)(=O)c3ccccc3)c(=O)c3ccccc32)cc(OC)c1	–	·	–	·	–
COc1ccc(-c2cc(-c3cc(OC)ccc3O)[nH]n2)cc1	–	–	25µM	–	–
CC(C)c1cc(C(=O)NC(C)c2ccccc2)no1 (stereo not drawn)	–	·	–	·	–
CCOc1ccc(CCNC(=O)CCSCc2ccc(Cl)cc2)cc1OCC	–	·	–	·	–
Cc1ccccc1C(=O)Nc1ccc2nc(Nc3cccc(C(F)(F)F)c3)cc(C)c2c1	–	·	17.8µM	·	–
COc1ccccc1N1CCN(C(=O)c2ccc(-c3ccc(Cl)cc3)o2)CC1	?	–	15.8µM	?	–
COc1ccc(C(=O)NC(=S)NNC(=O)Cc2cccs2)cc1	–	10µM	10µM	–	8.91µM
CN(C)c1ccc(/C=C/c2ccnc3ccc(N)cc23)cc1	·	–	·	·	·
Cn1ccc2cc(-c3ccc4ncnc(NCc5cccc(F)c5)c4c3)ccc21	·	·	·	–	·
O=C(CSc1nnc(-c2cccs2)n1Cc1ccco1)Nc1ccc(Oc2ccccc2)cc1	–	·	·	·	·
CCOC(=O)c1c(CCl)nc2ccccc2c1-c1ccccc1	–	–	–	–	–
CC(=O)NC1=C(NC2CCS(=O)(=O)C2)C(=O)c2ccccc2C1=O (stereo not drawn)	·	–	25.1µM	–	–
CC(=O)C1=CCC(c2ccc(Cl)cc2)N(S(=O)(=O)c2ccccc2)C1 (stereo not drawn)	–	?	14µM	·	–
CC1=C(C(=O)OCc2ccccc2)C(/C=C/c2ccccc2)NC(=S)N1 (stereo not drawn)	?	–	?	16µM	–
Cc1nn(CC(=O)Nc2cccc(C(F)(F)F)c2)c(=O)c2cccn12	–	6.3µM	–	–	–
SMILES	FUS suppressor	aSyn rescue	TDP43 rescue	Mito fusion act	Abeta yeast res
Cc1ccc(CNC(=O)c2ccc(CSCc3ccc(C)cc3)o2)cc1	–	·	–	·	–
CS(=O)(=O)CC[C@@H](C(=O)NCCc1ccccc1)N1Cc2ccccc2C1=O	–	·	–	·	–
CC(C)(C)c1ccc(/C=C/C(=O)Nc2ccc3c(c2)OCCO3)cc1	·	–	·	15µM	·
Cc1c(C(=O)N(Cc2ccc(Cl)cc2)C2CCS(=O)(=O)C2)oc2ccccc12 (stereo not drawn)	?	?	?	14µM	–
Nc1ccc2cccnc2c1	·	–	·	·	·
CCN(CC)C(=S)SCC(=O)Nc1ccc(F)cc1	–	–	14µM	–	–
O=C(c1ccc(Br)o1)N1CCN(c2ccc(F)cc2)CC1	–	–	13µM	–	–
O=C(CCCN1CCC(O)(c2cccc(C(F)(F)F)c2)CC1)c1ccc(F)cc1	–	–	–	23µM!	–
Cc1cccc(C)c1NC(=O)C(C1CC1)n1c(=O)c(-c2ccccc2)nc2ccccc21 (stereo not drawn)	–	?	12.6µM	·	–
C#CCNC(=O)C[C@H]1C[C@@]2(C(=O)OC)C(=C[C@H](C(C)C)O[C@@H]2C2CC2)N(Cc2ccc3c(c2)OCO3)C1=O	–	·	·	·	·
COCOCCn1cc(CN2CCS(=O)(=O)N(Cc3ccc(-c4ccc(Cl)cc4)cc3)C(C(C)C)C2=O)nn1 (stereo not drawn)	–	–	–	·	–
CCc1ccc(NC(=S)N(Cc2ccccc2)Cc2ccccn2)cc1	–	–	?	–	13µM
COc1ccc(/C=C/c2nc(N)nc(-c3ccccc3O)n2)cc1OC	·	–	15.8µM	–	–
Cc1ccc(C)c(NC(=O)CCc2c(C)nn(-c3ccc(N4CCCC4)nn3)c2C)c1	–	·	–	·	–
Brc1ccc[n+](CCc2ccccc2)c1	·	–	·	·	·
CC1CCN(S(=O)(=O)c2ccc3c(c2)CCC(=O)N3CC(=O)Nc2cccc(C#N)c2)CC1	–	·	–	–	–
CCc1ccccc1Nc1nn2c(=O)c3ccc(C(=O)NCCCOC(C)C)cc3nc2s1	–	·	–	–	–
N/C(=N\OC(=O)c1cccc(Br)c1)c1ccccn1	–	–	11µM	–	–
CCCCNC(=O)NS(=O)(=O)c1ccc(NC(=O)CSc2ncnc3scc(-c4ccc(C)cc4)c23)cc1	–	·	·	·	·
COCCn1c(C)cc(C(=O)CSc2nnc(-c3cccnc3)n2-c2ccccc2F)c1C	20µM	·	–	–	–
O=C(COc1ccccc1)N(Cc1cccnc1)c1nc2c(F)cccc2s1	–	·	18µM	·	–
Fc1ccc(-c2nc3ccc(Cl)cn3c2Cc2ccsc2)cc1	–	–	–	·	–
O=[N+]([O-])c1nn(-c2ccc3c(c2)OCCO3)n(O)c1=NCc1ccc(F)cc1Cl	–	–	22.4µM	–	–
O=c1[nH]c(C2CCCN(S(=O)(=O)c3ccccc3Cl)C2)nc2c1nnn2Cc1ccc(OC(F)(F)F)cc1 (stereo not drawn)	–	·	–	·	–
CCOc1ccc(NC2SC(=O)N(Cc3ccccc3)C2=O)cc1 (stereo not drawn)	–	·	12.6µM	·	?
SMILES	FUS suppressor	aSyn rescue	TDP43 rescue	Mito fusion act	Abeta yeast res
Cc1ccc(C(=O)NCC#N)cc1	–	–	–	–	–
Cc1ccc(S(=O)(=O)N2CCN(C(=O)COC(=O)c3ccccc3OC(F)F)CC2)c(C)c1	–	–	–	·	–
Cc1ccc(Cl)cc1N1CCN(C(=O)CNC(=O)c2ccc(Br)o2)CC1	·	–	–	15.8µM	–
CCOc1ccc(CCNC(=O)CCCc2nnc3n(CCCOC)c(=O)c4sccc4n23)cc1	–	·	–	·	–
Cc1ccc(-n2ncc(C(=O)Nc3ccc4c(c3)OCO4)c2C2CCN(C(=O)OC(C)(C)C)CC2)cc1	28.2µM	·	–	·	–
COc1ccc(Nc2nc3ccccc3nc2NS(=O)(=O)c2ccc(Cl)cc2)cc1OC	–	–	–	·	–
Cc1ccccc1C(=O)N1CCc2c([nH]c3ccccc23)C1C(F)(F)F (stereo not drawn)	–	–	22µM	–	–
Cc1ccc2oc(-c3cccc(NC(=O)c4sc5c([N+](=O)[O-])cccc5c4Cl)c3)nc2c1	–	·	–	·	–

Assay outcomes from PubChem.
